The record followed here is publication PMC4336329 (PLoS ONE, 2015).

Molecules are shown by their SMILES. The campaign covered roughly 310,000 compounds. About 14,000 (4.5%) showed an effect of 50% or more. The effect is printed as a negative number. The full list was thinned out, with strong results kept by preference.
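Also: peak tail current of the secondary pulse compared with the same well before compound.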

Chain of human ether-à-go-go-related gene (hERG) potassium channel (Q12809 whole entry, looked up): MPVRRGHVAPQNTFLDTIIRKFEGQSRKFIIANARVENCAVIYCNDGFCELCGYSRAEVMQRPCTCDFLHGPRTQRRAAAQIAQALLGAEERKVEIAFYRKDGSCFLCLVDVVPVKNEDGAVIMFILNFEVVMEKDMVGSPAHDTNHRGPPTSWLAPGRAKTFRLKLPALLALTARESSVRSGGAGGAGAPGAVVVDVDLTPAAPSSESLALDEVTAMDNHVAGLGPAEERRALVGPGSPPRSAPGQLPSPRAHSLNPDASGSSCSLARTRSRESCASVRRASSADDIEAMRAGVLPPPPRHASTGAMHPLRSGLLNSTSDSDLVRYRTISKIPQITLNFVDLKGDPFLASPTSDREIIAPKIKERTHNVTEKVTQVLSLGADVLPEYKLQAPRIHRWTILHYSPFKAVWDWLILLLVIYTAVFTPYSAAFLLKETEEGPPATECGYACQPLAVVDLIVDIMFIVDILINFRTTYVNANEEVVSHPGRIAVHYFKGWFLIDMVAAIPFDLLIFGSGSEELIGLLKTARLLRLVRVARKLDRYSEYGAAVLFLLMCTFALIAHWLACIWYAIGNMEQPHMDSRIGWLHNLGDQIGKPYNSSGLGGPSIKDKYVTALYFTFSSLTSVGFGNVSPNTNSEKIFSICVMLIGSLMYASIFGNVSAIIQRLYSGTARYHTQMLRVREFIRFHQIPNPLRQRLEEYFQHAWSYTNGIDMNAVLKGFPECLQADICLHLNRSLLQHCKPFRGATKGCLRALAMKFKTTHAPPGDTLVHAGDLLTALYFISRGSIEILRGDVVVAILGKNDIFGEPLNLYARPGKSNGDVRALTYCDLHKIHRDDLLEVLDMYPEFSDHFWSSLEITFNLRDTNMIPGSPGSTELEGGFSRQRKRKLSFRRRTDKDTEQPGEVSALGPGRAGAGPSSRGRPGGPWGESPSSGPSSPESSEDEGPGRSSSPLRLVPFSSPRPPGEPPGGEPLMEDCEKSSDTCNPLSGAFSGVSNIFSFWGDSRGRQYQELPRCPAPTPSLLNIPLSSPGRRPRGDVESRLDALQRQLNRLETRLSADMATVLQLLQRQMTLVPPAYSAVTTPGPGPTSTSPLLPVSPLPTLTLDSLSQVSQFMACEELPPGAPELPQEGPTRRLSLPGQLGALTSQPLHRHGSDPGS

This test concerns the target human ether-à-go-go-related gene (hERG) potassium channel (human, UniProt Q12809). Description: primary screen, population patch clamp on CHO cells stably expressing hERG; higher = less effect of the substance.
Regarding `CCOC(=O)N1CCN(Cc2nc(-c3ccc(OC)cc3)no2)CC1`, the “hERG current change (%, negative = inhibition) at 10uM” value was -4.74%.
As for `CC(C)CCN(C(=O)CNC(=O)c1cccs1)C(C(=O)NC1CCCCC1)c1cccnc1` (stereo not shown), the “hERG current change (%, negative = inhibition) at 10uM” value is listed as -36.4%.
For the compound `Cc1cc(CSc2nc(C)cc(=O)[nH]2)c2ncccc2c1`, the “hERG current change (%, negative = inhibition) at 10uM” value was found to be -3.07%.
The value for `CC(=O)c1ccc(N(CC(=O)NCCc2ccccc2)C(=O)c2csnn2)cc1` was -52.4%.
In the case of `O=[N+]([O-])c1ccc(C2=Nn3cnnc3SC2)cc1`, the “hERG current change (%, negative = inhibition) at 10uM” value was -62.2%.
Take `CCC(C)Cn1c(C(C)O)nc2ccccc21` (stereo not shown): the “hERG current change (%, negative = inhibition) at 10uM” value is listed as 0.00748%.
The result for `O=S(=O)(NCC(c1ccccc1)N1CCC(O)CC1)c1ccc(Cl)cc1` (stereo not shown) reads -19.6%; that for `Cc1nc(C(=O)O)nn1-c1ccc([N+](=O)[O-])cc1`, 2.84%.
Regarding `Cc1ccccc1C(=O)NCCCn1ccnc1`, the “hERG current change (%, negative = inhibition) at 10uM” value was 18.3%.
Consider `CSc1ccc(/C=C(/NC(=O)c2ccccc2)C(=O)NCCN2CCOCC2)cc1`, for which the “hERG current change (%, negative = inhibition) at 10uM” value was -44.8%.
With `C=CCn1c(SCC(=O)N2CCOCC2)nnc1C(C)NC(=O)c1ccccc1` (stereo not shown), the “hERG current change (%, negative = inhibition) at 10uM” value is given as 13.4%.
As to `CSc1ccc(C2NC(=O)c3c(sc4c3CCN(C)C4)N2)cc1` (stereo not shown), the “hERG current change (%, negative = inhibition) at 10uM” value is reported as -60.6%.
The result for `CCOC(=O)c1cnc2c(cnn2C)c1NCCCn1ccnc1` reads -35.9%; that for `Cc1c(CNCCc2ccccc2)c(C(=O)O)c(C)n1-c1ccccc1`, 12.1%; that for `O=C(O)CCCC(=O)Nc1ccc(Oc2cccc(C(F)(F)F)c2)nc1`, 19.4%.
`Nc1nc(CN2CCc3ccccc3C2)nc(Nc2ccccc2)n1`: the “hERG current change (%, negative = inhibition) at 10uM” value is on record as -51%.
The result for `COc1ccc(C)cc1Nc1n[n+](-c2ccccc2)c(-c2ccc(NC(C)=O)cc2)s1.[Cl-]` reads 12.8%.
In the case of `O=c1ccc2cc(S(=O)(=O)N3CCN(c4ccccc4)CC3)ccc2o1`, the “hERG current change (%, negative = inhibition) at 10uM” value is given as -0.646%.
In the case of `O=C(COc1ccc2c(c1)C(=O)CC1(CCCCC1)O2)NCc1ccccn1`, the “hERG current change (%, negative = inhibition) at 10uM” value is given as -33.9%.
As for `COc1cc(C(=O)NC(=S)Nc2nccs2)cc(OC)c1OC`, the “hERG current change (%, negative = inhibition) at 10uM” value is given as 17.7%.
In the case of `CCCCNc1nc(Nc2ccc(C)c(Cl)c2)c2cnn(C)c2n1`, the “hERG current change (%, negative = inhibition) at 10uM” value is 15.3%.
For `CCOC(=O)c1cnn2c(N)c(C#N)cnc12`, the “hERG current change (%, negative = inhibition) at 10uM” value is listed as 13.9%.
With `CCOc1ccc(CN2CCN(CC(O)Cn3c4ccccc4c4ccccc43)CC2)cc1` (stereo not shown), the “hERG current change (%, negative = inhibition) at 10uM” value is on record as -70.9%.
Turning to `Cc1cc(C)c(-c2cc(C)nc3ncnn23)c(C)c1`, the “hERG current change (%, negative = inhibition) at 10uM” value came out at 7.75%.
In the case of `COc1ccc(OCCOC(=O)c2nc3nccc(C)n3n2)cc1`, the “hERG current change (%, negative = inhibition) at 10uM” value is -3.15%.
The value for `Cc1nc(-n2nnc3cc(C)c(C)cc32)c2c3c(sc2n1)CCCC3` was -1.48%; that for `O=C(O)c1cccnc1SCC(=O)N1CCCc2ccccc21` was 14.6%; that for `CSc1ccccc1C(=O)N1CCC2(CC1)CC(=O)c1ccccc1O2` was -61%.
The result for `CCN(CC)c1ccc(N=Cc2ccc(N(CC)CC)cc2O)cc1` reads 0.156%.
The result for `CSc1scc2c1-c1nc(SCC(=O)C(C)(C)C)ncc1CC2` reads 11%; that for `COc1ccc(N/C=C(\C#N)S(=O)(=O)c2ccc(Cl)cc2)c(OC)c1`, -8.9%.
Take `Cc1ccc(S(=O)(=O)NCc2ccccc2)cc1C(=O)NC1CCCCC1`: the “hERG current change (%, negative = inhibition) at 10uM” value is listed as 15.9%.
In the case of `CCOc1ccc(CN(C)C(=O)CCNC(=O)c2ccco2)cc1`, the “hERG current change (%, negative = inhibition) at 10uM” value is recorded as 1.35%.
Regarding `COc1ccc(C(CCN2CCOCC2)c2c(OC)cc(OC)c3c(C)cc(=O)oc23)cc1` (stereo not shown), the “hERG current change (%, negative = inhibition) at 10uM” value was -69.2%.
With `Cc1ccc(CSc2nc3c(c(=O)[nH]2)C(c2ccncc2)C2=C(CCCC2=O)N3)cc1` (stereo not shown), the “hERG current change (%, negative = inhibition) at 10uM” value is 9.42%.
Take `Cc1nc2c3ccccc3n(CCN3CCCCC3)c2s1.Cl`: the “hERG current change (%, negative = inhibition) at 10uM” value is listed as -28.9%.
Regarding `Cc1ccc(CSc2nc3ccccc3c(=O)n2CCCC(=O)NCc2ccco2)cc1`, the “hERG current change (%, negative = inhibition) at 10uM” value was -2.71%.
With `COc1ccccc1Nc1nnc(SCc2cc(=O)n3cc(C)ccc3n2)s1`, the “hERG current change (%, negative = inhibition) at 10uM” value amounted to -12.8%.
The value for `COc1ccccc1CNC(=O)C/C(C)=N/NC(=O)COc1ccc(C)cc1Br` was -63.9%; that for `COc1ccc(C(C(=O)NC2CCCCC2)N2CCC3(CC2)OCCO3)cc1` (stereo not shown) was -8.32%; that for `CCOC(=O)c1cnn(-c2sc(C(=O)OCC)c(C)c2C(=O)OCC)c1N` was 16.4%.
Turning to `O=C(COC(=O)CNC(=O)c1sc2ccccc2c1Cl)Nc1cc(Cl)cc(Cl)c1`, the “hERG current change (%, negative = inhibition) at 10uM” value is reported as -54.7%.
Regarding `NC(=O)c1ccsc1NC(=O)CS(=O)(=O)c1ccccc1`, the “hERG current change (%, negative = inhibition) at 10uM” value is on record as -8.27%.
